# From PubChem BioAssay AID1626 (SRMLSC, 2009)
# About 2,000 (0.91%) of roughly 220,000 compounds were called active. Roughly 2% stayed inconclusive and do not appear here. Rule as the data show it: inconclusive = inhibition above about 80% without an active follow-up result; inactive = below that; test concentration not stated here. Only a sample is shown. Measured potencies and affinities stand elsewhere.
# Experiment: M. tuberculosis H37Rv growth inhibitors, H37Rv strain (AID 1626);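 also: bacteria incubated seven days before Alamar blue readout; 0% = bacteria only wells and 100% = bacteria with antibiotic wells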
# Details: active compounds read high, concentration not given here
row,SMILES,inhibition
1,O=C(O)CSc1c2c(nc3cc(C(=O)NCCN4CCOCC4)ccc13)CCC2,-7.4% (inactive)
2,O=C(NCCCN1CCOCC1)c1ccc(CS(=O)(=O)Cc2ccc(Cl)cc2)o1,2.9% (inactive)
3,Cc1ccc(Nc2c([N+](=O)[O-])c(=O)oc3ccccc23)cc1C,60.5% (inactive)
4,O=c1oc2ccccc2c(Nc2ccccc2)c1[N+](=O)[O-],-3.06% (inactive)
5,CN1C(=O)NC(=O)/C(=C\C=C\c2ccccc2[N+](=O)[O-])C1=O,3.14% (inactive)
6,N#C/C(=C\c1ccc(N2CCOCC2)o1)C(=O)NCCc1ccccc1,1.46% (inactive)
7,N#C/C(=C/c1ccc(Br)s1)C(=O)NCCc1c[nH]c2ccccc12,-14% (inactive)
8,O=C(Nc1ccccc1)N(Cc1ccccc1)Cc1ccccc1,9.83% (inactive)
9,C=CCNC(=O)Nc1cc(Cl)ccc1OC,-2.63% (inactive)
10,Cc1cc(C(=O)COc2ccc3ccc(=O)oc3c2)c(C)n1C,-5.12% (inactive)
11,CC(=O)c1cccc(OCC(=O)c2cc(C)n(-c3cc(C)on3)c2C)c1,17.2% (inactive)
12,Cc1ccc2occ(C3N[C@H](C(=O)O)CS3)c(=O)c2c1 (stereo partly drawn),-2.55% (inactive)
13,COc1ccc(NS(=O)(=O)c2ccc3nc(COc4ccc5ccccc5c4)[nH]c3c2)cc1,15.1% (inactive)
14,COc1ccc(NS(=O)(=O)c2ccc3nc(COc4ccc(C#N)cc4)[nH]c3c2)cc1,12.1% (inactive)
15,CC(=O)c1c(C)nn(CC(O)Cn2c3c(c4cc(C)ccc42)CCCC3=O)c1C (stereo not drawn),7.8% (inactive)
16,COc1ccc(-n2nnc3c(=O)n(CC(=O)N4CCC(Cc5ccccc5)CC4)cnc32)cc1,-2.81% (inactive)
17,COc1cccc(-n2nnc3c(=O)n(CC(=O)N4CCC(Cc5ccccc5)CC4)cnc32)c1,2.62% (inactive)
18,O=C1[C@@H]2[C@@H]3C[C@@H]([C@H]4ON=C(c5ccc(OCc6ccccc6)cc5)[C@@H]34)[C@@H]2C(=O)N1c1ccc2c(c1)OCO2,0.02% (inactive)
19,O=C(Nc1ccc(-c2cnco2)cc1)c1ccccc1,3.05% (inactive)
20,O=C(Nc1ccc(-c2cnco2)cc1)c1ccc(Cl)cc1,-6.64% (inactive)
21,Cc1cc(C(C)(C)C)ccc1OCCn1ccnc1,-6.1% (inactive)
22,O=C(Cc1ccccc1)N/N=C/c1ccccc1Cl,7.74% (inactive)
23,CCOC(=O)c1cccc(NC(=O)CCc2nc(-c3ccccc3F)no2)c1,66.8% (inactive)
24,COc1ccc(-c2noc(CCCC(=O)Nc3ccc(C(N)=O)cc3)n2)cc1,-9.14% (inactive)

row,SMILES,inhibition
1,O=C(O)CCc1nc(-c2ccc(Cl)cc2)no1,-0.01% (inactive)
2,Cc1cccc(-c2noc(CCCC(=O)Nc3ccc(C(N)=O)cc3)n2)c1,0.64% (inactive)
3,Cc1cccc(-c2noc(CCC(=O)Nc3ccccc3)n2)c1,1.97% (inactive)
4,Cc1ccc(-c2noc(CCC(=O)Nc3ccccc3C)n2)cc1,13.8% (inactive)
5,CC(C)CNC(=O)CCc1nc(-c2ccccc2)no1,-9.52% (inactive)
6,Cc1cccc(-c2noc(CCC(=O)Nc3ccc(C(N)=O)cc3)n2)c1,0.33% (inactive)
7,O=C(CCc1ccccc1)NCCc1nc2ccccc2[nH]1,-3.29% (inactive)
8,CCN(c1ccccc1)S(=O)(=O)c1ccc(Cl)c(NC(=O)CN2C(=O)NC3(CCCC3)C2=O)c1,-9.72% (inactive)
9,CCC(C)(C(=O)NC1CCCC1)N(C)C(=O)c1ccccn1 (stereo not drawn),-3.46% (inactive)
10,COc1ccc2c(CC(=O)OCC(=O)c3ccccc3OC)coc2c1,3.25% (inactive)
11,O=C(CN1CCCCCCC1)Nc1ccc(Cl)cc1Cl,-1.9% (inactive)
12,CC1=NN(c2ccccc2)C(=O)/C1=C\c1sccc1C,-4.07% (inactive)
13,COC(=O)c1ccc(/C=N/OCC(=O)NCc2ccc(F)cc2)cc1,6.23% (inactive)
14,CC(C)CC1NC2(C(=O)N(C)c3ccccc32)C2C(=O)N(C(C)C)C(=O)C12 (stereo not drawn),0.86% (inactive)
15,N#Cc1c(-c2ccccc2)nc2n(-c3ccccc3)nc(C(=O)Nc3ccccc3)n2c1=O,8.32% (inactive)
16,N#Cc1ccccc1CSc1nnc(Cc2ccccc2)o1,0.34% (inactive)
17,CC(C)=Cc1c(O)nc2ccccn2c1=O,-3.05% (inactive)
18,Cc1c(NC(=O)CSCc2ccc(Br)cc2)c(=O)n(-c2ccccc2)n1C,-6.02% (inactive)
19,COc1ccccc1-c1noc(CCC(=O)Nc2ccccc2Cl)n1,-5.64% (inactive)
20,NC(=O)c1ccc(NC(=O)CCCc2nc(-c3ccccc3Cl)no2)cc1,-1.91% (inactive)
21,Cc1ccc(-c2noc(CCC(=O)Nc3ccc(C)cn3)n2)cc1,25.6% (inactive)
22,CCc1ccccc1NC(=O)CCc1nc(-c2ccc(C)cc2)no1,-5.75% (inactive)
23,O=C(/C=C/c1ccco1)N(Cc1cccc(Br)c1)C1CCS(=O)(=O)C1 (stereo not drawn),-13.6% (inactive)
24,Cc1ccc(NC(=O)c2ccc(N3CCOCC3)c([N+](=O)[O-])c2)cc1S(=O)(=O)N1CCOCC1,5.87% (inactive)

row,SMILES,inhibition
1,COc1cc(CNCC(C)C)cc(Br)c1OCC(=O)Nc1ccccc1,0.75% (inactive)
2,CCN(CC)CCNCc1cc(Cl)c(OCC(=O)Nc2ccccc2)c(OC)c1,7.36% (inactive)
3,O=C(Cn1c2[n+](c3ccccc31)CC(O)CS2)c1ccccc1 (stereo not drawn),-6.67% (inactive)
4,CCC(=O)N1CCN(c2ccc(OC)cc2[N+](=O)[O-])CC1,-1.32% (inactive)
5,NS(=O)(=O)c1ccc(-c2ccc(C=NC3CCS(=O)(=O)C3)o2)cc1 (stereo not drawn),-11.7% (inactive)
6,NS(=O)(=O)c1ccc(-c2ccc(/C=C3\SC(=S)N(C4CCS(=O)(=O)C4)C3=O)o2)cc1 (stereo not drawn),-2.38% (inactive)
7,CC(C)Cn1c(N)c(C(=O)COC(=O)c2ccc(F)cc2)c(=O)n(C)c1=O,6.86% (inactive)
8,CN(C)c1nc(N)nc(CSc2nnnn2-c2ccc(F)cc2)n1,-2.97% (inactive)
9,CC(=O)c1ccc(OC(=O)c2ccc(Br)o2)cc1,-1.59% (inactive)
10,CCCOc1ccc(OC(=O)c2ccc(Br)o2)cc1,3.47% (inactive)
11,CCC(=O)NCCc1nc2ccccc2n1Cc1ccc(C)cc1,-3.53% (inactive)
12,CCC(=O)NCCc1nc2ccccc2n1Cc1ccccc1,-11.3% (inactive)
13,CCC(=O)Nc1nc2ccccc2n1CCN(C)C,0.79% (inactive)
14,CCC(=O)Nc1nonc1-c1nc2ccccc2n1Cc1ccccc1,22.2% (inactive)
15,CCC(=O)Nc1nc2ccccc2n1CCN(CC)CC,-1.49% (inactive)
16,CC(=O)NCCc1nc2ccccc2n1Cc1ccc(Cl)cc1,-2.45% (inactive)
17,NCCNC(=O)Cc1cccc(NC(=O)Cc2ccc(Nc3ncnc4c3ncn4[C@@H]3O[C@H](CO)[C@@H](O)[C@H]3O)cc2)c1,10.9% (inactive)
18,COc1ccc(C(=O)c2ccc3oc(-c4ccc(OC)cc4)c(C#CCCO)c3c2)cc1,6.95% (inactive)
19,Cc1ccccc1NC(=O)c1ccc(F)c(S(=O)(=O)N2CCCCC2)c1,-2.34% (inactive)
20,CCn1cc(Br)c(C(=O)Nc2ccc(F)c(Cl)c2)n1,-11.6% (inactive)
21,CCOCCCNC(=O)c1ccc(NC(C)=O)cc1,-8.03% (inactive)
22,CC(=O)C1=C(O)C(=O)N(C)C1c1ccccc1F (stereo not drawn),0.41% (inactive)
23,CN(C[C@H](Cc1ccccc1)N(C[C@H](CC1CCCCC1)N(CCc1ccccc1)N=O)N=O)N=O,-1.37% (inactive)
24,CC(C)Sc1ncc(S(=O)(=O)c2ccccc2)c(=O)[nH]1,-2.21% (inactive)

row,SMILES,inhibition
1,CCCCn1c(O)c(C(CC)=Nc2ccc(C(=O)O)cc2)c(=O)[nH]c1=O,-1.19% (inactive)
2,C=CCn1c(O)c(C(C)=Nc2ccc(NC(C)=O)cc2)c(=O)[nH]c1=O,-0.17% (inactive)
3,CCCCn1c(O)c(C(C)=Nc2ccc(C(=O)O)cc2)c(=O)[nH]c1=O,-16.2% (inactive)
4,CCCCn1c(O)c(C(CC)=Nc2ccc3c(c2)CCC3)c(=O)[nH]c1=O,74.9% (inactive)
5,C=CCn1c(O)c(C(C)=Nc2ccc3c(c2)CCC3)c(=O)[nH]c1=O,54.5% (inactive)
6,CCCCn1c(O)c(C(CC)=Nc2ccc(OC)cc2OC)c(=O)[nH]c1=O,-1.05% (inactive)
7,CCCCn1c(O)c(C(C)=Nc2ccc3c(c2)CCC3)c(=O)[nH]c1=O,7.92% (inactive)
8,C=CCn1c(O)c(C(C)=Nc2ccc(C(=O)O)cc2)c(=O)[nH]c1=O,-11.5% (inactive)
9,O=C(O)CC(CNS(=O)(=O)c1cccc2nsnc12)c1ccccc1 (stereo not drawn),2.51% (inactive)
10,O=C1CC(c2nc3ccccc3[nH]2)CN1c1cccc(C(F)(F)F)c1 (stereo not drawn),2.87% (inactive)
11,CN1CCN(C(=S)c2ccc(-c3cccc(Cl)c3Cl)o2)CC1,2.93% (inactive)
12,Nc1c(Cl)ncnc1N/N=C/c1cccnc1,3.93% (inactive)
13,Cn1c(N2CCOCC2)cc(=O)n(C)c1=O,-3.19% (inactive)
14,COc1ccc(CCNC(=O)CSCc2ccc([N+](=O)[O-])cc2)cc1OC,-5.73% (inactive)
15,CCN(CC)c1ccc(C(=O)OCC(=O)Nc2ccc3[nH]c(=O)[nH]c3c2)cc1,6.23% (inactive)
16,O=C(Nc1ccc(Br)cc1)C1CCCN(S(=O)(=O)c2cccnc2)C1 (stereo not drawn),-3.26% (inactive)
17,C=CCn1c(CNC(=O)c2ccco2)nnc1SCC(=O)Nc1cccc(F)c1,2.84% (inactive)
18,CCn1c(SCc2nc3ccccc3c(=O)[nH]2)nc2ccccc21,11.6% (inactive)
19,COc1ccc2cc(C#N)c(N3CCN(C(=O)c4ccccc4C)CC3)nc2c1,7.93% (inactive)
20,COc1ccc2nc(N3CCC(O)CC3)c(C#N)cc2c1,1.43% (inactive)
21,CC(C)CCNC(=O)CCn1c(=S)oc2ccccc21,-7.67% (inactive)
